Columns and labels:
Experiment in all cases: DAPPL (digital affinity profiling via proximity ligation, sequencing); 10 mM Tris-HCl pH 7.5, 50 mM NaCl, 1 mM DTT, 4% glycerol, room temperature, 30 min; GST-TFs on glutathione beads, 16-mer random dsDNA library, 0.1% formaldehyde crosslink after washing; high values mean tight binding
Conditions in all cases: protein: recombinant; tags: N-terminal GST; dsDNA, one strand shown
SPIC = biological target: T1, SPIC (Homo sapiens, UniProt Q8N5J4 1-248)
T1 sequence: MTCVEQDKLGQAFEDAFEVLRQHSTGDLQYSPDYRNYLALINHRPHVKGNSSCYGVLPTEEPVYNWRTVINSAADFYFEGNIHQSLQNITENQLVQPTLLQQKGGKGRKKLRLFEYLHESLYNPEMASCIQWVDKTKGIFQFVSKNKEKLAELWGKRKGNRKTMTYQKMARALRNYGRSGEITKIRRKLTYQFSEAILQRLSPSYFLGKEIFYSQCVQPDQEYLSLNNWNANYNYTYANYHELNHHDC
How it was run: (§1)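 Sequencing on an Illumina NextSeq500 followed washing, crosslinking with 0.1% formaldehyde, proximity ligation (BsaI/T4 ligase, 1 h, 37 °C) and PCR amplification of pools that had been incubated for 30 min at room temperature with 200 nmole of a random double-stranded 16-mer DNA library in Tris/NaCl/DTT/glycerol buffer. Each pool held DNA-barcoded human transcription factors, expressed in yeast as GST fusions and captured on glutathione beads, plus a tag-only sample. Binding signal is a hexamer's read frequency for a factor divided by its frequency in the tag-only sample.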

SPDEF = biological target: T2, SPDEF (Homo sapiens, UniProt O95238 1-335)
T2 sequence: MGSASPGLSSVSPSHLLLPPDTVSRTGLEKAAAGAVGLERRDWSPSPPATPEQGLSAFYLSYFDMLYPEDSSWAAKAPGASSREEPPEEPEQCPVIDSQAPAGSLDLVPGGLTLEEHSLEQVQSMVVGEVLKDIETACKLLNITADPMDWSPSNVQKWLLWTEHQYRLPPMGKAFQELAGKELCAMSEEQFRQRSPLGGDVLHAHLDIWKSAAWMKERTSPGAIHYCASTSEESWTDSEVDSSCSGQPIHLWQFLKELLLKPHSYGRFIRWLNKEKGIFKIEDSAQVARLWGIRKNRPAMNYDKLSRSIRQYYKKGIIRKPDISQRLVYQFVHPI
How it was run: as §1

ELF5 = biological target: T3, ELF5 (Homo sapiens, UniProt Q9UKW6-2 1-255)
T3 sequence: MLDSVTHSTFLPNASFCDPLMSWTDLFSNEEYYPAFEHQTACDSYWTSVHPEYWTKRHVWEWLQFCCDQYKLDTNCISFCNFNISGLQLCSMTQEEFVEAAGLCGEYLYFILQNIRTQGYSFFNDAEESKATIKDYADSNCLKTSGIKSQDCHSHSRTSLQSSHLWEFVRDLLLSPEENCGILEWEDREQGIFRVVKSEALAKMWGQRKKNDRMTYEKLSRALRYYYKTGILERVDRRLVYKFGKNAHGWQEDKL
How it was run: as §1

ETV7 = biological target: T4, ETV7 (Homo sapiens, UniProt Q9Y603 1-341)
T4 sequence: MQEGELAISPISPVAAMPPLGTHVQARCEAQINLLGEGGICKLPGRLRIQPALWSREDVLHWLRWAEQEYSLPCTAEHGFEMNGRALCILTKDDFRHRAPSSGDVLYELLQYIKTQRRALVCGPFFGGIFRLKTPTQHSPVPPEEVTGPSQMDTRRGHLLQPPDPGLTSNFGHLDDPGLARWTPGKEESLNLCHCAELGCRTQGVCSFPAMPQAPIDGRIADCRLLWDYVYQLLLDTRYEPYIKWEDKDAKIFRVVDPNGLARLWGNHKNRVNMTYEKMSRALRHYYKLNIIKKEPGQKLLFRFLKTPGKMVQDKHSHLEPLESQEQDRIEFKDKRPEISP
How it was run: as §1

ETV2 = biological target: T5, ETV2 (Homo sapiens, UniProt O00321 1-342)
T5 sequence: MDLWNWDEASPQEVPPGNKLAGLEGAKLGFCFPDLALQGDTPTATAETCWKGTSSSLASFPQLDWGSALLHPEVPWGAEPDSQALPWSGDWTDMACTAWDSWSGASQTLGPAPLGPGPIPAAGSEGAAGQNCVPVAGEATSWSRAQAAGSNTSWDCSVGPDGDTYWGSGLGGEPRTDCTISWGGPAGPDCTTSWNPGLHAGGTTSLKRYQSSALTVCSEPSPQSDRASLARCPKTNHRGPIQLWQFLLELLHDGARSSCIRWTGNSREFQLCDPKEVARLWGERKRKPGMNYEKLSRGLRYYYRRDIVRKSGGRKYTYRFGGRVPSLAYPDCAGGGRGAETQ
How it was run: as §1

ETV3 = biological target: T6, ETV3 (Homo sapiens, UniProt P41162-2 1-143)
T6 sequence: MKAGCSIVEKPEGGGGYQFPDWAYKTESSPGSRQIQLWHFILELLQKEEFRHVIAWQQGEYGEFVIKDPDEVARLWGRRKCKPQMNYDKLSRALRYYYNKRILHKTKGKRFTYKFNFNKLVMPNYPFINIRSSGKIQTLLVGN
How it was run: as §1

ELF3 = biological target: T7, ELF3 (Homo sapiens, UniProt P78545 1-371)
T7 sequence: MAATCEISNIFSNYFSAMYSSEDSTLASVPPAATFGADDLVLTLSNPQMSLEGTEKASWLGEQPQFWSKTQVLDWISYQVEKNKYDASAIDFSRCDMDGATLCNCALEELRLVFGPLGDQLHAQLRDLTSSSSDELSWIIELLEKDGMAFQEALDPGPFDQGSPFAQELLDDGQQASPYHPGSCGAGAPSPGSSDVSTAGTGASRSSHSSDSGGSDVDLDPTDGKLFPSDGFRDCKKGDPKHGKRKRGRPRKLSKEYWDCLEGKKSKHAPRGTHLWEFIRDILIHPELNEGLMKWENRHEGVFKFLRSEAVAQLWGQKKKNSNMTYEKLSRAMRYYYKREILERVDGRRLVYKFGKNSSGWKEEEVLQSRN
How it was run: as §1

GABPA = biological target: T8, GABPA (Homo sapiens, UniProt Q06546 1-454)
T8 sequence: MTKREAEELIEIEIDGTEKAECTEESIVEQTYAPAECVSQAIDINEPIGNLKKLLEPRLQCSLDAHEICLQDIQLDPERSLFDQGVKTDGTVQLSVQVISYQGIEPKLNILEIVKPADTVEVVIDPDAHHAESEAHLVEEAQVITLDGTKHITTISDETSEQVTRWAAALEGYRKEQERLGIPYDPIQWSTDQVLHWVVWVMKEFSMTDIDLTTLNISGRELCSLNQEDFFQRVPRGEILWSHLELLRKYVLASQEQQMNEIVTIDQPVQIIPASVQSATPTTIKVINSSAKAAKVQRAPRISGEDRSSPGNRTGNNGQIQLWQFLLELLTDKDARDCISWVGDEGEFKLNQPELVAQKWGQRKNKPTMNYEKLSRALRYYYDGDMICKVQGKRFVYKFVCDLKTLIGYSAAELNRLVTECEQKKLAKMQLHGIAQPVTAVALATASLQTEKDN
How it was run: as §1

ELF1 = ELF1 (Homo sapiens, UniProt P32519 1-619)
Sequence of ELF1 (P32519 whole entry): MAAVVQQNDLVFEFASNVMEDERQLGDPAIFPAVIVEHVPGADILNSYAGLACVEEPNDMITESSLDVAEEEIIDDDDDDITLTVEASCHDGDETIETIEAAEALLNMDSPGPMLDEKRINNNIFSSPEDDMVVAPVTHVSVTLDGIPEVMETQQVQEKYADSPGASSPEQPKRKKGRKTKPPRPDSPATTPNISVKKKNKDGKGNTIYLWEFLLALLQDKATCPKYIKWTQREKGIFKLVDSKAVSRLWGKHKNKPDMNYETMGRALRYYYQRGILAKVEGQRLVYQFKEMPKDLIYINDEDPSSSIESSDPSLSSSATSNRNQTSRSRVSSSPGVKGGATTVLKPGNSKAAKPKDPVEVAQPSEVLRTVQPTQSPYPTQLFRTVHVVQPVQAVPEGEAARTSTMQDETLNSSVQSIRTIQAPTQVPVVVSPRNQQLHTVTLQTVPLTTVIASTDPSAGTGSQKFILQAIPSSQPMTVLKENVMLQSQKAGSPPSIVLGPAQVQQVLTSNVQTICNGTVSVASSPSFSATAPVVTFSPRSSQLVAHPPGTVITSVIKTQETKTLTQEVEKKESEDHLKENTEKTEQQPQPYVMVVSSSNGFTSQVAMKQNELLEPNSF
How it was run: as §1

SPIB = SPIB (Homo sapiens, UniProt Q01892 1-262)
Sequence of SPIB (Q01892 whole entry): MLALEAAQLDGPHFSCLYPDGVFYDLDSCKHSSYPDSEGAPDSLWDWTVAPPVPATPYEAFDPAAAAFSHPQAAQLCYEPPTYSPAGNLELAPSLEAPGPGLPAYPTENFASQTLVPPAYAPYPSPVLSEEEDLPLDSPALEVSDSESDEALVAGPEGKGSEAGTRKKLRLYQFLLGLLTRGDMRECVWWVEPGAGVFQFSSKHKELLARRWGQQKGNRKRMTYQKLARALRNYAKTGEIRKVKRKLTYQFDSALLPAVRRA
How it was run: as §1

ELK3 = biological target: T9, ELK3 (Homo sapiens, UniProt P41970 1-407)
T9 sequence: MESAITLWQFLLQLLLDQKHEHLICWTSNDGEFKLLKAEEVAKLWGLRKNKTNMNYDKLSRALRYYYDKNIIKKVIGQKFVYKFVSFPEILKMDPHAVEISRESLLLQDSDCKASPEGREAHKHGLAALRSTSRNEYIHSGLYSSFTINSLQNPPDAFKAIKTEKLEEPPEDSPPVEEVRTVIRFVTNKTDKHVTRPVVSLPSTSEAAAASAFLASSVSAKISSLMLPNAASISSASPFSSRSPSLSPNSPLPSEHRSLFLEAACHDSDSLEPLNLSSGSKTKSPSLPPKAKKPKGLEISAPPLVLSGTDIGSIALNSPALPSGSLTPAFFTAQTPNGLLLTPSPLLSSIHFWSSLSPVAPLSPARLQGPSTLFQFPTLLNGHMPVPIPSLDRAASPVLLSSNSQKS
How it was run: as §1

ELK4 = biological target: T10, ELK4 (Homo sapiens, UniProt P28324-2 1-405)
T10 sequence: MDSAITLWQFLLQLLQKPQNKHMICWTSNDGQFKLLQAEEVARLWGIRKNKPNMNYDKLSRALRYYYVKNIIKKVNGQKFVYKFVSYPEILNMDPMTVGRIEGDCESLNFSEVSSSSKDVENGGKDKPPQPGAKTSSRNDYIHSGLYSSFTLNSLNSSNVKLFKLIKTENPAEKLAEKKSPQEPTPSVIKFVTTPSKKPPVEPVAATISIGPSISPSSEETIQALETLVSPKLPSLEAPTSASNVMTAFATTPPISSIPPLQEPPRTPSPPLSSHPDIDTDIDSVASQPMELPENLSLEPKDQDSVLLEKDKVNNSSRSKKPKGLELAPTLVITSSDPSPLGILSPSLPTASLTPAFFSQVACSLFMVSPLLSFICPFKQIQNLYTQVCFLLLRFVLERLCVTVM
How it was run: as §1

ETV1 = ETV1 (Homo sapiens, UniProt P50549 1-477)
Sequence of ETV1 (P50549 whole entry): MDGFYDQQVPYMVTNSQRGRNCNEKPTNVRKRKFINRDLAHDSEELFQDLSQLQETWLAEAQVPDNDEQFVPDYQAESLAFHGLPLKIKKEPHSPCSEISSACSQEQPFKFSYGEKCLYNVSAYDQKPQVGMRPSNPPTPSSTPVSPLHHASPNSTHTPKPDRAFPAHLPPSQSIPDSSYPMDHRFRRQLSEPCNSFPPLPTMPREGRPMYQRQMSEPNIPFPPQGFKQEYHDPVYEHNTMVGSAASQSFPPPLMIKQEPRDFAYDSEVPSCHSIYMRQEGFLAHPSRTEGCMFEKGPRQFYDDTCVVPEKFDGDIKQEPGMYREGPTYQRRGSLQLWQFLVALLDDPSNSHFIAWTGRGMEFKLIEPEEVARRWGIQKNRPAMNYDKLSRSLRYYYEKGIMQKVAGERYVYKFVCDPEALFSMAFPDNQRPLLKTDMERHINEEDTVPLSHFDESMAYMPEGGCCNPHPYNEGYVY
How it was run: as §1

ERF = biological target: T11, ERF (Homo sapiens, UniProt P50548 1-548)
T11 sequence: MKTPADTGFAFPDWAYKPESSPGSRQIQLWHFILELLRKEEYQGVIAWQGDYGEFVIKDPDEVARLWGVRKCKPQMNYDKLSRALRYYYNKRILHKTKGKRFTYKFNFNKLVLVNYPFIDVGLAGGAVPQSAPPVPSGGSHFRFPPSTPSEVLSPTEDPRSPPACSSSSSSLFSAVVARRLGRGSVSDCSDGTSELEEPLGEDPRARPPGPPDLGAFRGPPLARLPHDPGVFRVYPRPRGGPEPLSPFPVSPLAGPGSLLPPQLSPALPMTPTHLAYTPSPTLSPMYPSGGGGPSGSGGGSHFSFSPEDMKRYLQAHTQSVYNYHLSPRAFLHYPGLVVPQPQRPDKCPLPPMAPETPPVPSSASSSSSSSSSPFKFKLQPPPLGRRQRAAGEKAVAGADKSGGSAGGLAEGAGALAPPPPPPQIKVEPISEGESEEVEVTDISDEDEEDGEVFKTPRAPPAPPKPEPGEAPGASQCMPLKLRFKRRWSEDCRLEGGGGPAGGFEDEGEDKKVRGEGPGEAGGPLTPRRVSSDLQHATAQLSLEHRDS
How it was run: as §1

ETV3L = biological target: T12, ETV3L (Homo sapiens, UniProt Q6ZN32 1-361)
T12 sequence: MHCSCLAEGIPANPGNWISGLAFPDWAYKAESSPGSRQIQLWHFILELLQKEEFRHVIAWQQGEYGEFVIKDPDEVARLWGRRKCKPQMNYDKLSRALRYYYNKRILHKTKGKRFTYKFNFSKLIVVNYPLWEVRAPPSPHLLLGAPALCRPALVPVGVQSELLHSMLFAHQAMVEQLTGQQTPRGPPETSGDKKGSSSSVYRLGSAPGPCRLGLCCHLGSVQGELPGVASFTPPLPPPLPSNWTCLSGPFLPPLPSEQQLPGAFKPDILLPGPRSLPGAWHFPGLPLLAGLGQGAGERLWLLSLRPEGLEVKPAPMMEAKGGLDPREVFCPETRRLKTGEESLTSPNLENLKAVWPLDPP
How it was run: as §1

In the case of CGGGTT, the binding signal (SPIC) is reported as 1 fold enrichment (6-mer frequency, TF over GST control), the binding signal (SPDEF) is reported as 1.09 fold enrichment (6-mer frequency, TF over GST control) and the binding signal (ELF5) is reported as 1.02 fold enrichment (6-mer frequency, TF over GST control).

In the case of GTAGTA, the binding signal (SPIC) is reported as 1 fold enrichment (6-mer frequency, TF over GST control) and the binding signal (ETV7) is reported as 1.01 fold enrichment (6-mer frequency, TF over GST control).

In the case of CGCAAT, the binding signal (SPIC) is reported as 1.01 fold enrichment (6-mer frequency, TF over GST control), the binding signal (ETV2) is reported as 1.04 fold enrichment (6-mer frequency, TF over GST control) and the binding signal (ETV3) is reported as 1.01 fold enrichment (6-mer frequency, TF over GST control).

With AGGTGT the binding signal (SPIC) was 1.02 fold enrichment (6-mer frequency, TF over GST control) and the binding signal (ELF3) was 1.05 fold enrichment (6-mer frequency, TF over GST control).

With CCACGT the binding signal (GABPA) was 1.09 fold enrichment (6-mer frequency, TF over GST control), the binding signal (ELF1) was 1.04 fold enrichment (6-mer frequency, TF over GST control) and the binding signal (SPIB) was 1.03 fold enrichment (6-mer frequency, TF over GST control). For the same sequence, the binding signal (ELK3) was 1.05 fold enrichment (6-mer frequency, TF over GST control), the binding signal (SPIC) was 1.09 fold enrichment (6-mer frequency, TF over GST control) and the binding signal (ELK4) was 1.01 fold enrichment (6-mer frequency, TF over GST control). The binding signal (ETV1) was 1.01 fold enrichment (6-mer frequency, TF over GST control), the binding signal (ERF) was 1.07 fold enrichment (6-mer frequency, TF over GST control) and the binding signal (ETV3L) was 1.04 fold enrichment (6-mer frequency, TF over GST control). For the same sequence, the binding signal (SPDEF) was 1.02 fold enrichment (6-mer frequency, TF over GST control) and the binding signal (ETV7) was 1.06 fold enrichment (6-mer frequency, TF over GST control).

Reference: paper PMC7862700, “An all-to-all approach to the identification of sequence-specific readers for epigenetic DNA modifications on cytosine”
